Most compounds without a hit are left out; they make up all but 3.7% or so of the library.
Bead autofluor – flagged as autofluorescent in microsphere protease counterscreen; compound autofluorescence counterscreen, microsphere flow cytometry; hits give high values; fluorescence intensity (concentration not given with the values); 360,000 tested, 3.1% active; AID 624483; in the data active means fluorescence intensity above about 16000; inconclusive means no clear call, values can overlap the other calls
BoNT A protease – BoNT/A light chain protease inhibitors, primary screen, biochemical, flow cytometry, MLPCN library; Botulinum neurotoxin type A light chain protease (Clostridium botulinum A str. ATCC 3502); multiplex microsphere protease substrate cleavage; inhibition, % at 10 µM; 360,000 tested, 0.17% active
Anthrax LF prot – Bacillus anthracis LF protease inhibitors, primary screen, biochemical, multiplex microsphere, MLPCN library | multiplex microsphere protease cleavage assay | inhibition, % at 10 µM | 360,000 tested, 0.12% active | AID 588501, 2011
Target sequence (P15917 whole entry, looked up): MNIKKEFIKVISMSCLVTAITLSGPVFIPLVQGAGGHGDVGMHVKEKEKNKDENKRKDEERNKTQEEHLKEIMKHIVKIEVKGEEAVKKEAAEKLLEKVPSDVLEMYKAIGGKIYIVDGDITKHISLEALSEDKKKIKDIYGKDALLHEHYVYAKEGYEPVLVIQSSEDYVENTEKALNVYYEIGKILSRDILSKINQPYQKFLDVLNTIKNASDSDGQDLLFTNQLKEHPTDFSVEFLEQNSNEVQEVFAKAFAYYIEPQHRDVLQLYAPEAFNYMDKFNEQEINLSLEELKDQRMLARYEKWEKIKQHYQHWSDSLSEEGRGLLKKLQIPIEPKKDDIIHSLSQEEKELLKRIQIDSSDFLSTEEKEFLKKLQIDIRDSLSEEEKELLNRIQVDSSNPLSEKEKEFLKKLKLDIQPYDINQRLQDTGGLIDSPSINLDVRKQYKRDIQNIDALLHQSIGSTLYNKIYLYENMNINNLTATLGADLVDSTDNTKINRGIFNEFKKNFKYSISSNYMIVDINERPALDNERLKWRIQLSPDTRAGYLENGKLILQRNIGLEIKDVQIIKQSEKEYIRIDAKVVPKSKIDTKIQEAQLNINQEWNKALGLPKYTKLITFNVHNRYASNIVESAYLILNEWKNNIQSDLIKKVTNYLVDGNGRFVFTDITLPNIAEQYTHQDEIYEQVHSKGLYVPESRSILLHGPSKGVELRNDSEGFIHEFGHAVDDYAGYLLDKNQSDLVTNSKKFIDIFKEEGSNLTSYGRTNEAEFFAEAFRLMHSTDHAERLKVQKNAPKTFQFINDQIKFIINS
MazEF act – activators of E. coli MazEF toxin-antitoxin RNase, primary screen, biochemical, fluorescence, uHTS; Endoribonuclease toxin MazF (Escherichia coli (strain K12)), P0AE70; FAM/BHQ RNA-DNA oligo cleavage fluorescence, 5 h; activation, % at 20 µM; 350,000 tested, 0.32% active; AID 504720, 2011; in the data active means activation above about 50%
BoNT F protease – BoNT/F light chain protease inhibitors, primary screen, biochemical, flow cytometry, MLPCN library; Botulinum neurotoxin type F light chain protease (Clostridium botulinum); Multiplex microsphere protease cleavage assay; inhibition, % at 10 µM; 360,000 tested, 0.22% active; in the data active means inhibition above about 35%, passing the limit was not always enough; inconclusive means no clear call, values can overlap the other calls
A number is an active result; 0 = inactive; ? = inconclusive; - = no result shown. Unless noted, no stated cut-off is given here; in the data, active means inhibition above about 30%; inconclusive means no clear call, values can overlap the other calls; inactive means below that.

SMILES	Bead autofluor	BoNT A protease	Anthrax LF prot	MazEF act	BoNT F protease
O=C(O)C1C2C=CC(C2)C1C(=O)NC1CCN(Cc2ccccc2)CC1 (centres undefined)	20434	?	0	0	0
CCOC(=O)c1c(-c2cccs2)csc1NC(=O)c1ccncc1	0	0	0	0	0
CC1([N+](=O)[O-])COP(=O)(Nc2ccc(Cl)cc2)OC1 (centres undefined)	0	0	0	0	0
CCCCCC(=O)N1C[C@H](n2cc(COC(=O)c3ccccc3)nn2)[C@@H](O)C[C@@H]1c1ccc(OC)cc1	0	0	0	0	0
F[B-](F)(F)COCc1ccccc1Br	0	0	0	0	0
O=c1c2ccccc2nc(SCc2nnc(-c3ccccc3)o2)n1-c1ccccc1	0	0	0	0	0
O=C1NCCN1CCNc1nc(NCC2CC2)nc2cc(-c3ccccc3)sc12	0	0	0	-	0
COC(=O)CCCC1=CC2=C(c3ccccc3)C(=O)C(C)(OC(=O)C3CCCC3)C(=O)C2=CN1CCc1c[nH]c2ccccc12 (centres undefined)	0	0	0	54	0
Cc1nn(-c2ccccc2)c(C)c1/C=N/NC(=O)c1cc(-c2ccc(Br)s2)[nH]n1	21752	0	0	0	0
O=C(C[n+]1ccc(C(=O)NCc2ccccc2)cc1)c1ccc(Cl)cc1	0	0	0	0	0
O=C(CSc1nnc(-c2ccccc2)n1-c1ccccc1)c1cccs1	21163	?	0	0	0
Cc1ccc(-c2nnc(SCC(=O)CC(=O)Nc3ccccc3)n2-c2ccccc2)cc1	21966	0	0	0	0
CC(C)(C)NC(=O)C(c1ccccc1)N(C(=O)c1ccco1)C1CC1 (centres undefined)	21553	?	0	0	0
Nc1ccn([C@@H]2O[C@H](C(=O)Nc3ccc(C(=O)N4CCCCC4)cc3)[C@@H](O)[C@H]2O)c(=O)n1	0	0	0	-	0
Cc1ccc(CCNC(=O)c2coc3nc4ccccc4nc23)cc1	0	0	0	90.2	0
CC(=O)Nc1ccc(NC(=O)CCCCCn2nnc3ccccc3c2=O)cc1	0	0	0	0	0
COC(=O)c1cn(C)c2ccc(S(=O)(=O)N3CCCC3)cc2c1=O	20045	0	0	0	0
Cc1ccc(S(=O)(=O)N2CCCCC2)cc1NCC(=O)Nc1ccc(Br)cc1F	0	0	0	0	0
COCCNCCCCOc1c(Cl)cc(C)cc1Br	20464	0	0	0	0
C[C@H]1CN([C@@H](C)CO)S(=O)(=O)c2ccc(C#CC3CC3)cc2O[C@@H]1CN(C)S(C)(=O)=O	0	0	0	0	0
CCN1C(=O)/C(=C2\C=Cc3cc(C)ccc3N2CC)OC1=S	0	0	0	113.7	0
Cc1ccc(OCCn2cc(/C=C(\C#N)C(=O)NCC3CCCO3)c3ccccc32)cc1 (centres undefined)	0	0	0	57.0	0
S=C1CSc2ccccc2N1	0	0	0	0	0
COc1ccc(NC(=O)c2cccnc2)c(OC)c1	20616	?	0	0	0
Cc1occc1C(=O)Nc1ccc2c(c1)OCCO2	20875	?	0	0	0
SMILES	Bead autofluor	BoNT A protease	Anthrax LF prot	MazEF act	BoNT F protease
Cc1cc(C)c2[nH]c(C(=O)N3CCC(n4nccc4NC(=O)C4CC4)CC3)c(C)c2c1	0	0	0	0	0
O=C(Nc1cccc(Cl)c1)Nc1nccs1	16192	?	0	0	0
COC(=O)c1ccccc1S(=O)(=O)NNC(=O)c1nn(C)c(=O)c2ccccc12	0	0	0	0	0
COCCN(C(=O)COC(=O)CNC(=O)c1ccc(C)cc1)c1c(N)n(Cc2ccccc2)c(=O)[nH]c1=O	0	0	0	0	0
CCc1ccc([C@@H]2CC(=O)[C@@H]3CN(S(=O)(=O)c4ccccc4C)[C@H](c4ccc(Cl)cc4)C[C@@H]3N2S(=O)(=O)c2ccc(C)cc2)cc1	0	0	0	-	0
COc1ccccc1NC(=O)CN(Cc1ccco1)C(=O)c1cccs1	23213	0	0	0	0
Cc1cc(C=C2C(=O)c3ccccc3C2=O)c(C)n1-c1ccccc1	0	0	0	156	0
C[C@H](NC(=O)[C@@H]1CCCN1C(=O)[C@@H]1CCCN1C(=O)c1cccc(Cl)c1)c1ccccc1	0	0	0	-	0
Cc1ccc2nc(N3CCN(S(=O)(=O)c4ccc(C)c(Cl)c4)CC3)c(C#N)cc2c1	21608	?	0	0	0
Cc1cc(=O)[nH]c(SCC(=O)N2CCCc3ccccc32)n1	0	0	0	0	0
C/C=C/C=[N+](\[O-])C(C)/C(=N/O)c1ccc(F)cc1 (centres undefined)	16840	0	0	0	0
CC(=O)c1ccc(N2CCN(S(=O)(=O)c3ccc4c(c3)C(Cl)(Cl)C(=O)N4)CC2)cc1	0	0	0	-	0

High-throughput results: PubChem BioAssay, several laboratories
